Screening data from PubChem BioAssay.
TEAD-YAP inh – TEAD-YAP interaction inhibition, primary screen, TEAD-YAP interaction inhibitor project, luminescence, HEK-TIYL cells; hit rate 1.4% among 640,000; inhibition, % at 9.12 µM; AID 1259422, 2018; TEAD-Gal4/YAP UAS-luciferase luminescence; in the data active means inhibition above about 32%;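 further: 0% = median of test compound wells and 100% = reference inhibitor wells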
FBW7 activator – FBW7 E3 ligase activators, primary screen, biochemical, AlphaScreen, human; F-box/WD repeat-containing protein 7 (Homo sapiens), Q969H0; AlphaScreen FBW7–phospho-cyclin E peptide binding, activator screen; normalized activity (activation), % at 26.1 µM; hit rate 0.13% among 650,000; AID 1259310, 2017; in the data active means normalized activity above about 1.9%;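 further: purified mutant Fbw7 with reduced substrate affinity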
MITF inh – MITF inhibitors, primary screen, biochemical, AlphaScreen, human | inhibition, % at 2.6 µM | Microphthalmia-associated transcription factor (Homo sapiens), O75030 | hit rate 0.91% among 650,000 | AlphaScreen MITF homodimerization, bead proximity signal; in the data active means inhibition above about 50%;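 further: 0% = vehicle wells with protein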
Target sequence (O75030 whole entry, looked up): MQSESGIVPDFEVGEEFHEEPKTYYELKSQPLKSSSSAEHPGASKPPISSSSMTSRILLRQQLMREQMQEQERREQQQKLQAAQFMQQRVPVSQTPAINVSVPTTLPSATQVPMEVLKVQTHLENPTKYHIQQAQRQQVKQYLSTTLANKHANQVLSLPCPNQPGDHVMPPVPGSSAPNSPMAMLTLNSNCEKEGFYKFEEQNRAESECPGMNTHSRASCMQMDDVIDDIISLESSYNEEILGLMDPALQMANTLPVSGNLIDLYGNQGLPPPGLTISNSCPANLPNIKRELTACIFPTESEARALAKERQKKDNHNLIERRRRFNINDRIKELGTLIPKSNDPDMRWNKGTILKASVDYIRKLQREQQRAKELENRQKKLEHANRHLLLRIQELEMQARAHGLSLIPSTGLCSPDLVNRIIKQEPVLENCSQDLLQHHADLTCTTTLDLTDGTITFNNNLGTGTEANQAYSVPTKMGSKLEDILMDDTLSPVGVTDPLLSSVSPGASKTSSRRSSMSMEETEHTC
GPR151 activ – activators of human GPR151, primary screen, cell-based, PathHunter beta-arrestin, luminescence; AID 1508602, 2020; PathHunter beta-arrestin GPR151 cells; activation, % at 11.2 µM; hit rate 1% among 650,000; G-protein coupled receptor 151 (Homo sapiens), Q8TDV0; in the data active means activation above about 4.9%;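 further: 0% = median of compound wells and 100% = cells with positive control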
GPR151 confirm – GPR151 activators, triplicate retest, confirmation, cell-based, PathHunter beta-arrestin, luminescence; shares compounds with GPR151 activ; GPR151 PathHunter beta-arrestin cells, 90 min; % of EA-reagent control over plate median; activation, % at 11.2 µM; 6,700 tested, under 10 active; AID 1508609, 2020;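 active means mean percent activation across replicates above the confirmation screen cutoff of 4.91%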
GPR119 counter – GPR119 activators in beta-arrestin cells, counter-screen for GPR151 activator project, cell-based, PathHunter beta-arrestin, luminescence, triplicate. shares compounds with GPR151 activ. 90 min; 0 = compound-well median, 100 = enzyme-acceptor control. activation, % at 11.2 µM. hit rate 0.3% among 6,700;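 active means mean percent activation in the counterscreen above 29.09%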;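 further: counterscreen on off-target GPR119 to flag nonselective hits from the GPR151 activator screen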
* marks the source's active call; other numbers are inactive results. This is a sample that favours compounds with a hit; in the whole collection about 3.4% have one here.

For COc1ccc(S(=O)(=O)NCc2ccco2)cc1I the results were TEAD-YAP inh -1.5, FBW7 activator 0.4, MITF inh -4.2 and GPR151 activ -1.5.
For COc1ccc(OC)c(NC(=O)CC(Cc2ccc(Cl)cc2)C(=O)O)c1 (centres undefined) the results were TEAD-YAP inh 5.7, FBW7 activator 0.1, MITF inh 8.0, GPR151 activ 5.2*, GPR151 confirm -0.1 and GPR119 counter -6.8.
`c1ccc(CNc2nc(Nc3ccccc3)nc(N3CCCCC3)n2)cc1` gave TEAD-YAP inh -1.3, FBW7 activator -0.8, MITF inh 2.0 and GPR151 activ 0.9.
Screening COc1ccccc1-c1cnn2c(N3CCC[C@H]3CO)ccnc12 returned TEAD-YAP inh -53.6, FBW7 activator 0.1, MITF inh 5.1 and GPR151 activ 1.7.
For OCCN1CCN(c2nc3ccccc3nc2C(F)(F)F)CC1 the results were TEAD-YAP inh -5.1, FBW7 activator -0.1, MITF inh 10.7 and GPR151 activ -0.3.
CCOc1cc(C)c(S(=O)(=O)N2CCCC2)cc1C was read as TEAD-YAP inh -4.7, FBW7 activator 0.2, MITF inh -32.4, GPR151 activ 6.7*, GPR151 confirm -0.3 and GPR119 counter -3.1.
Cc1ccc(CN2CCN(C/C=C/c3ccc(F)cc3)CC2CCO)o1 (centres undefined) was read as TEAD-YAP inh 4.7, FBW7 activator 0.1, MITF inh 12.4, GPR151 activ 12.6*, GPR151 confirm -0.1 and GPR119 counter -4.6.
O=S(=O)(NC1=NCCC1)c1cccc(NC(=S)NC2CCCCC2)c1 was read as TEAD-YAP inh 2.9, FBW7 activator 0.0, MITF inh 1.7 and GPR151 activ -0.4.
`CCCCN1C(=O)SC(Nc2ccc(F)cc2)C1=O` (centres undefined) gave TEAD-YAP inh 2.6, FBW7 activator 0.1, MITF inh 6.3, GPR151 activ 8.2*, GPR151 confirm -1.7 and GPR119 counter -6.9.
For CCN1CCN(C/C=C/c2ccc(N(C)C)cc2)CC1 the results were TEAD-YAP inh -0.2, FBW7 activator -0.3, MITF inh 9.0 and GPR151 activ 0.2.
`CCCCNc1ncnc2c1cnn2-c1ccc(Cl)cc1` gave TEAD-YAP inh -53.8, FBW7 activator -0.2, MITF inh 0.2 and GPR151 activ 0.8.
Cc1ccc(C(C)C)cc1OCCOCCNCCN(C)C was read as TEAD-YAP inh 11.5, FBW7 activator 0.0, MITF inh -19.3, GPR151 activ 5.1*, GPR151 confirm -0.6 and GPR119 counter -0.7.
Screening CCOC(=O)N1CCN(C(=O)c2cnn(-c3ccccc3)c2-n2cccc2)CC1 returned TEAD-YAP inh 5.3, FBW7 activator 0.1, MITF inh 12.6 and GPR151 activ -1.2.
`Cc1ccccc1CSc1nn2c(=O)c(C)nnc2s1` gave TEAD-YAP inh 1.2, FBW7 activator -0.9, MITF inh -6.3, GPR151 activ 6.8*, GPR151 confirm 1.0 and GPR119 counter 14.2.
Cc1cc(CNC(=O)CCl)cc(C)c1O was read as TEAD-YAP inh -10.7, FBW7 activator 0.0, MITF inh -11.3 and GPR151 activ 1.7.
Screening COc1cc(CC(=O)N2CCc3nc(N4CCCC4)[nH]c(=O)c3C2)cc(OC)c1OC returned TEAD-YAP inh 2.7, FBW7 activator 0.1, MITF inh 4.9 and GPR151 activ -0.1.
`CC1(CC(=O)N/N=C/c2cccc(OC3CSC3)c2)OCCO1` gave TEAD-YAP inh -2.8, FBW7 activator 0.1, MITF inh 11.8, GPR151 activ 5.9*, GPR151 confirm 0.4 and GPR119 counter 2.2.
COc1ccc(C)cc1S(=O)(=O)N(CC(=O)N1CCOCC1)Cc1ccccc1 was read as TEAD-YAP inh 3.0, FBW7 activator 0.2, MITF inh 8.9, GPR151 activ 12.1*, GPR151 confirm -0.6 and GPR119 counter -4.7.
CCN(CC)C(=O)C1CCCN(c2nc(Nc3ccc(NC(C)=O)cc3)c3ncn(Cc4ccc(C(F)(F)F)cc4)c3n2)C1 (centres undefined) was read as TEAD-YAP inh 2.7, FBW7 activator -0.2, MITF inh 0.1 and GPR151 activ 0.1.
Screening COc1cc(SC)ccc1C(=O)Nc1nc2c(s1)C(=O)CC(C)(C)C2 returned TEAD-YAP inh -22.1, FBW7 activator 0.6, MITF inh 12.9 and GPR151 activ -1.7.
Screening O=C(Nc1nc2c(s1)CCCC2)c1ccccc1I returned TEAD-YAP inh -75.0, FBW7 activator -0.1, MITF inh -1.9 and GPR151 activ 2.3.
`CC(=O)c1ccc(OC(=O)c2cccc(Br)c2)cc1` gave TEAD-YAP inh -18.5, FBW7 activator 0.1, MITF inh 23.4, GPR151 activ 17.3*, GPR151 confirm 1.6 and GPR119 counter 4.0.
CCOc1cc(C=C2C(=O)NC(=O)NC2=O)ccc1OS(=O)(=O)c1ccc(OC)cc1 was read as TEAD-YAP inh 6.4, FBW7 activator -0.1, MITF inh -11.4, GPR151 activ 6.0*, GPR151 confirm 0.5 and GPR119 counter 3.6.
COc1cc([N+](=O)[O-])ccc1NC(=S)N1CCN(c2ccc(C(C)=O)cc2)CC1 was read as TEAD-YAP inh 0.3, FBW7 activator -0.4, MITF inh -5.8, GPR151 activ 7.3*, GPR151 confirm -0.5 and GPR119 counter -6.7.
For COc1cc(/C=C2/C(=O)Nc3ccccc32)cc(OC)c1O the results were TEAD-YAP inh -10.9, FBW7 activator 0.1, MITF inh 0.9 and GPR151 activ 1.1.
CCC(C)NC(=O)C1CCCN(S(=O)(=O)N2CCOCC2)C1 (centres undefined) was read as TEAD-YAP inh -1.1, FBW7 activator -0.2, MITF inh 6.4, GPR151 activ 8.8*, GPR151 confirm -0.2 and GPR119 counter -0.1.
CCC(=O)n1c(=O)oc2cc(Cl)ccc21 was read as TEAD-YAP inh 14.3, FBW7 activator 0.0, MITF inh 7.7 and GPR151 activ 0.6.
For Cc1cc([N+](=O)[O-])ccc1N1C(=O)C2CC=C(Cl)CC2C1=O (centres undefined) the results were TEAD-YAP inh 1.7, FBW7 activator -0.1, MITF inh 9.2, GPR151 activ 5.6*, GPR151 confirm 0.6 and GPR119 counter -3.1.
`O=C(CN1CCN(Cc2ccccc2)CC1)NCC1COc2ccccc2O1` (centres undefined) gave TEAD-YAP inh 4.0, FBW7 activator -0.1, MITF inh -8.2, GPR151 activ 9.2*, GPR151 confirm -0.4 and GPR119 counter -8.2.
